# KDM5B inh = blocks human KDM5B histone demethylase activity. KDM5B demethylase, FDH-coupled NADH fluorescence (FDH is formaldehyde dehydrogenase). Potency, µM (titrated, usually from 57.7 µM), usual class: inhibitors. actives 2.6% (n = 220,000). AID 1347165; active = well fitted inhibition curve with a large enough effect; note: nearly all actives have a fitted effect of over 70% in size
# Target sequence (Q9UGL1 whole entry, looked up): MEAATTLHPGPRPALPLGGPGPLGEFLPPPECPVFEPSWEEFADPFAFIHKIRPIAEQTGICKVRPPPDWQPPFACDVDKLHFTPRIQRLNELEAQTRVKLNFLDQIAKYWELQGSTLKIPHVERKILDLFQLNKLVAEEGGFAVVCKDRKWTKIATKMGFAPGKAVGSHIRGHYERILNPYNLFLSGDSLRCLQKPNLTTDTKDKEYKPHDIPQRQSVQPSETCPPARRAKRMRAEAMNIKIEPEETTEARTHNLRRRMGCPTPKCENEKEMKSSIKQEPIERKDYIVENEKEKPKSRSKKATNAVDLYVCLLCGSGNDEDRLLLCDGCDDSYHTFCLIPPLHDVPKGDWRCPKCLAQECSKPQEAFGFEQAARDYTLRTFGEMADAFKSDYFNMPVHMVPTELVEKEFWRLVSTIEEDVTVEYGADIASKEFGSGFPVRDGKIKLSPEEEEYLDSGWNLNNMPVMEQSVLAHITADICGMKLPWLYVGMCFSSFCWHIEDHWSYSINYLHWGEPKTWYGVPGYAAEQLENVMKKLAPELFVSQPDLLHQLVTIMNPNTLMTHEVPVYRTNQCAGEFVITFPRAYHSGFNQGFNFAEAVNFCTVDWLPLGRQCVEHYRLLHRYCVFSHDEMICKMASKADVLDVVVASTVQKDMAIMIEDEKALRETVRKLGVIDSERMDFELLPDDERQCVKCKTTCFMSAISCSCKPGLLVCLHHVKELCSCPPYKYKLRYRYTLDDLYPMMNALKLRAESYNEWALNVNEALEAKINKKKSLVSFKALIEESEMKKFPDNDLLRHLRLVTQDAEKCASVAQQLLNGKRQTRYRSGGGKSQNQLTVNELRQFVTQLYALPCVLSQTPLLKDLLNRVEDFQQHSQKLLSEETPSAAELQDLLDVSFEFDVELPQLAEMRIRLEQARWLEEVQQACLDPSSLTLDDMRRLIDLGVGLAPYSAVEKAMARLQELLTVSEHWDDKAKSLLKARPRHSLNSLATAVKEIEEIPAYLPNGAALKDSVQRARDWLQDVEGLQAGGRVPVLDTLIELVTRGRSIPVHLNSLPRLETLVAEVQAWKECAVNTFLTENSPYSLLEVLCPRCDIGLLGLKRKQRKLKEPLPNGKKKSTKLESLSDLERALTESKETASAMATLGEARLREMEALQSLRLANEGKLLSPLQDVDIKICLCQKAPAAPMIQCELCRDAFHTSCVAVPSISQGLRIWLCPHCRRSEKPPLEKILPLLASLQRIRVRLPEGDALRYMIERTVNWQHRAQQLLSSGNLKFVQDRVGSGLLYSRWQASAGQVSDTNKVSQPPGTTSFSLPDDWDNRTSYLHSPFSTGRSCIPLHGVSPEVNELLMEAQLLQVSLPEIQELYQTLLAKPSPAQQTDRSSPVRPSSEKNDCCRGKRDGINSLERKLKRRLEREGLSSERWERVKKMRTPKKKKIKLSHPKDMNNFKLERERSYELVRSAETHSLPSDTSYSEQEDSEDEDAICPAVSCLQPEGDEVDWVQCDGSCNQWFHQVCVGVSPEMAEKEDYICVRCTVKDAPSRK
#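 Compound dilutions met 200 nM (final) KDM5BΔAP for 10 min at room temperature before substrate addition. The substrate mix held 12.5 µM H3K4me3 with cofactors 25 µM α-ketoglutarate and 50 µM Fe²⁺. NADH signal gain over 30 min defined activity.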
# Numbers stand for hits; – = inactive. Only a selection was taken, and hits are over-represented in it overall.
SMILES,KDM5B inh
COC(=O)C(=O)N1CC[C@@H]2[C@H]1C(=O)N(C(C)C)C(=O)N2Cc1cccc(F)c1,–
COc1cccc(CN2CCC3(CC2)NCCc2c3[nH]c3ccc(OC)cc23)c1,25.1µM
O=C(Cn1cnc(S(=O)(=O)N2CCOCC2)c1)N1CCN(c2ccc(F)cc2)CC1,–
CC(C)NC(=O)c1ccc2c(c1)N(Cc1cccc(Cl)c1)C(=O)c1ccccc1S2=O (stereo not given),–
O=[S+]1([O-])NC2(CCN(CC3CCCCC3)CC2)COc2ccccc21,71µM
CC(C)C1CN(c2cncc(C(=O)N3CCCC3)n2)CCC(=O)N1CC1CC1 (stereo not given),28.2µM
COCC(=O)Nc1ccc(-c2noc([C@@H]3CCCN3Cc3cccc(C#N)c3)n2)cn1,–
O=C(NCc1ccc(-n2cccn2)cc1)c1ccc(Cl)cc1F,–
CCc1ccccc1NC(=O)C(CC)CC,–
CCCN(Cc1ccccc1)C(=O)c1ccc(CNC(N)=O)cc1,–
CC(C)Cc1cc(C(=O)N[C@H](C2CCNCC2)C2CC(O)C2)nc(N)n1 (stereo not given in full),22µM
COc1ccc(-c2cc(-c3c(C)noc3C)cc3c2C(=O)N(C)C3)cn1,31.6µM
CC(C)(C)c1ccc(-c2nc(C3CC(=O)N(c4ccc(F)cc4)C3)no2)cc1 (stereo not given),–
COc1ccc(Cl)cc1C(=O)N1C[C@@H](CO)[C@H](c2ccncc2)C1,–
Cc1ccc(-c2ccc3nnc(CNC(=O)c4cccc(N(C)C)c4)n3n2)cc1C,–
O=C(NC1CCCN(CCc2ccccc2)C1)C1(Cn2cccn2)CC1 (stereo not given),–
O=C(CCc1ccc(O)cc1)N1CC[C@H](N2CCOCC2)[C@H](CCCO)C1,–
CN(Cc1ccccc1)C(=O)/C=C/c1cccs1,–
O=C1NC2(CCN(Cc3ccsc3)C2)COc2ccccc21 (stereo not given),35.5µM
C[C@@H]1C(=O)O[C@H]2[C@H]1CC[C@@]1(C)Cc3sc(Nc4ccccc4)nc3[C@@H](C)[C@H]21,–
CCn1nc(C(=O)OCC(=O)Nc2nc(-c3ccc(C)c(C)c3)cs2)c2ccccc2c1=O,–
COc1cccc(CCC(=O)NCc2nnc3cc(-c4nc(C5CC5)no4)ccn23)c1,28µM
COc1ccc(C(=O)N2CC[C@@H]3CN(c4cnccn4)[C@@H]3C2)c(OC)n1,32µM
Cc1noc2c(NCCN(C)C)cc(-c3ccc(Cl)cc3)nc12,–
COc1ccc(NC(=O)Cn2ccn3nc4c(c3c2=O)CCCC4)cc1OC,–
SMILES,KDM5B inh
COc1cc(C(=O)OCC(=O)NC(C)C(C)C)cc(Cl)c1OC (stereo not given),–
O=C(Nc1cccnc1)c1nc2c(o1)CCN(Cc1ccc3[nH]ccc3c1)CC2,–
Cc1ccc2nc(C(=O)N[C@H](c3cnn(C)c3)C3CC(O)C3)cn2c1 (stereo not given in full),31.6µM
COc1ccc(-c2cc3c(cn2)CN(CCc2ccccc2)CCN3)cc1OC,35.5µM
Cc1ccc2nc(-c3ccccc3Cl)cc(C(=O)NC3CC3)c2c1,–
O=C(c1cc(C2CC2)nc2onc(C3CCNC3)c12)N1CCC(F)CC1 (stereo not given),–
COc1ccc(-n2c(=O)c3c(n2Cc2ccccc2)CN(Cc2ccc(F)cc2)CC3)cc1,–
O=C([C@@H]1C[C@H](F)CN1C(=O)NCc1cccc(F)c1)N1CCCCC1,–
CC(NC(=O)c1sc2ccccc2c1Cl)c1ccncc1 (stereo not given),–
Cc1ccccc1C(=O)N1CCC(C(=O)Nc2ccc(C)c(S(=O)(=O)N3CCCCC3)c2)CC1,–
O=C1c2c(nc(CNCc3cnccn3)n2Cc2ccccc2)NCCN1Cc1cccc(Cl)c1,25µM
CC(C)c1ccc(C(=O)N2CCC(N3CC4CC(C3)[C@H]3CCCC(=O)N3C4)CC2)cc1 (stereo not given in full),–
COc1ccccc1CC(=O)Nc1cnc(-c2cccnc2)nc1,–
COc1cccc(N2C(=O)NC(=NC3CCCCC3)C23CCN(C(=O)c2ccccc2)CC3)c1,–
CC(C)C(NC(=O)C(c1ccccc1)c1ccccc1)C(=O)O (stereo not given),–
COc1ccc(-c2ncc3c(n2)OCCN(Cc2ccccc2)C3=O)cc1,–
CN1CCN(c2nc3ccccc3nc2NS(=O)(=O)c2ccc(Cl)cc2)CC1,–
CC(C)C(=O)N1CCN(CCNc2cc(=O)oc3ccccc23)CC1,–
CCOC(=O)c1cn(C)nc1S(=O)(=O)N1CCCC1,–
Cc1ccc(-c2noc([C@@H]3Cc4nc[nH]c4CN3Cc3ccc(C(=O)O)cc3)n2)cc1,35.5µM
Cc1ccc(-c2ccc3nnc(CNC(=O)CSc4ccncc4)n3n2)cc1,28.2µM
CCOc1ccc(NC(=O)Cn2ccn3nc(-c4ccccc4)c(CO)c3c2=O)cc1,–
O=C(c1ccccc1F)N1CCC2(C1)C(=NC1CCCC1)NC(=O)N2c1cc(F)cc(F)c1 (stereo not given),–
Cc1ccc(NC(=O)c2cn(-c3ccc4c(c3)OCCO4)nn2)cc1Cl,–
O=C(O)C(c1c[nH]c2cc(Cl)ccc12)N1CCN(C(c2ccccc2)c2ccccc2)CC1 (stereo not given),–
SMILES,KDM5B inh
CN(C)CC(=O)N1C[C@@H]2C[C@H](C1)c1ccc(-c3ccccc3CN3CCOCC3)c(=O)n1C2,18µM
O=C(Nc1ccccc1Cl)c1cnc(N2CCOCC2)c2ccccc12,–
O=C1NCCCCCN(C(=O)COc2ccccc2)[C@@H]2C[C@@H](C(=O)N3CCc4ccccc4C3)C[C@H]12,–
CCCCn1c(N)c(N(C(=O)c2cc(CCC)c(C)s2)C2CCCC2)c(=O)[nH]c1=O,–
Cc1ccncc1-c1c(C)nn2c1N(C(=O)c1scnc1C)CCC2,–
COCCN1C(=O)c2ccccc2C(C(=O)NCCc2ccccc2)C12CCCCC2 (stereo not given),–
Cc1noc(C)c1-c1cnc2[nH]cc(CC(=O)NCc3cccnc3)c2c1,35µM
COc1cc2cc(CN3CCC[C@H]3CO)c(-c3cccc(Cl)c3)nc2cc1OC,25µM
CNC(=O)CN(C)C(=O)CCc1ncc(-c2ccccc2F)o1,–
O=C(NCc1ccc2c(c1)OCO2)c1nc(-c2cccc(C(F)(F)F)c2)c2ccccn12,11µM
CN1CCC(N[C@H]2C[C@@H](Cc3cc(-c4ccc(F)cc4)on3)C2(C)C)CC1,–
O=C(O)c1ccc(C=Nc2ccc(Br)cc2)cc1,–
Cc1ccccc1OCC(=O)N1CCc2c(nc3cc(-c4ccccc4Cl)[nH]n3c2=O)C1,–
Cc1cnc2c(C(=O)N[C@H](C3CCNCC3)C3CC(O)C3)cnn2c1 (stereo not given in full),32µM
c1ccc(CN2CCNc3cnc(Nc4ccncn4)cc3C2)cc1,–
Cc1cccc(Nc2nc(-c3ccccc3)cs2)c1C,–
COc1cc(OC)cc(-c2nc(C3CC(=O)N(c4ccc(OC)c(OC)c4)C3)no2)c1 (stereo not given),28µM
CCCCN1CCN(c2nc3c(c(=O)[nH]c(=O)n3C)n2Cc2ccccc2)CC1,–
NC(=O)[C@@H](Cc1c[nH]c2ccccc12)NC(=O)[C@H]1CN(C(=O)C2CCNCC2)CCN1C(=O)C1CCNCC1,–
Cc1ccc(C2c3cc(OCc4nc(C(=O)N5CCCC5)co4)ccc3CCN2C(=O)C2CC2)cc1 (stereo not given),–
O=C1NCC2(CCN(Cc3ccc(C(F)(F)F)cc3)CC2)Oc2ccccc21,–
COc1ccc(C(=O)N2CCC3(CC2)CC(O)CCO3)c(OC)c1 (stereo not given),–
Cc1ccccc1CN1CCc2nc(C(=O)N3CCOCC3)oc2CC1,–
CCN(CC)S(=O)(=O)c1ccc(Cl)c2ccccc12,–
CC(C)Cn1c(SCc2noc(-c3ccc(Cl)cc3)n2)nnc1N1CCOCC1,–
CCCN1CCC[C@H]1c1nc(-c2ccc(NCCOC)nc2)no1,–
COc1ccc(Nc2c(-c3cccc(O)c3)nc3cnccn23)cc1,–

# High-throughput results: PubChem BioAssay, National Center for Advancing Translational Sciences (NCATS)
